Our source for the outcome and AC50 values is PubChem BioAssay (EPA / NIEHS).

Results filed as inconclusive are left out. The source made the active and inactive calls. The calls were made as follows: active = hit-call score of the fitted dose curve at least 0.9, where 1 is the maximum; inconclusive = response in the unintended direction; inactive = score below 0.9.

Assay [1] in a line: TOX21_p53_BLA_p2_viability: Viability Assessment in the Tox21 HCT-116 p53 Agonism Beta-lactamase Assay, Phase 2 (AID 2283591).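 Also: compound exposure lasted 16 h at 37 °C; actives lower the ATP signal meaning cytotoxicity.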 In outline: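 HCT-116 p53-bla cells (4000/well) rested 5 h at 37C, then received compounds in DMSO (217-fold dilution) for 16 h at 37C, 5% CO2. After the CCF4 read, CellTiter-Glo was added; ATP luminescence was read after 30 min at room temperature.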

Assay [2] concerns the target Cellular tumor antigen p53 (Homo sapiens) (UniProt P04637). The experiment in a line: TOX21_p53_BLA_p2_ratio: Tox21 HCT-116 p53 Agonism Beta-lactamase Assay, Ratio, Phase 2 (AID 2283592). Summed up:
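Read-out is the blue/green (460/530 nm, 405 nm excitation) ratio after 2 h CCF4-AM loading, fitted as gain versus DMSO. Compounds, pinned at 217-fold dilution from DMSO stocks, stayed 16 h on HCT-116 beta-lactamase reporter cells seeded 5 h earlier.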

Assay [3] is described as follows: TOX21_p53_BLA_p3_viability: Viability Assessment in the Tox21 HCT-116 p53 Agonism Beta-lactamase Assay, Phase 3 (AID 2283593).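 Also: cells exposed to compound for 16 h before reading.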 Summed up: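 HCT-116 cells (4000/well) rested 5 h at 37C, then got DMSO compounds by pin tool (217-fold dilution) for 16 h at 37C, 5% CO2. After the bla read, CellTiter-Glo was added and luminescence read at 30 min, room temperature.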
Assay [4] deals with Cellular tumor antigen p53 (Homo sapiens) (UniProt P04637). The experiment in a line: TOX21_p53_BLA_p3_ratio: Tox21 HCT-116 p53 Agonism Beta-lactamase Assay, Ratio, Phase 3 (AID 2283596). In outline:
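Cells were seeded at 4000/well, rested 5 h at 37C, then dosed with DMSO compound solutions (217-fold dilution) for 16 h. CCF4-AM substrate was loaded for 2 h at room temperature, and the 460/530 nm emission ratio was fitted for gain of signal versus DMSO.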

Assay [5] has the same target. The experiment in a line: TOX21_p53_BLA_p5_ratio: Tox21 HCT-116 p53 Agonism Beta-lactamase Assay, Ratio, Phase 5 (AID 2283599). Summed up: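 HCT-116 cells carrying a p53-inducible beta-lactamase reporter were seeded at 4000 cells/well and dosed after 5 h with compound in DMSO (217-fold dilution). After 16 h at 37C, CCF4-AM substrate was added for 2 h, and the 460/530 nm emission ratio was scored as gain-of-signal versus DMSO.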

The target is the same in assay [6]. Description: TOX21_p53_BLA_p4_ratio: Tox21 HCT-116 p53 Agonism Beta-lactamase Assay, Ratio, Phase 4 (AID 2283601). In outline:
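HCT116 cells carrying an inducible beta-lactamase reporter were plated at 4000 cells/well, rested 5 h, then exposed to compounds in DMSO (217-fold dilution) for 16 h at 37C. CCF4-AM substrate was loaded 2 h at room temperature; 460/530 nm emission ratio scored gain-of-signal versus DMSO.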

A short description of assay [7]: TOX21_p53_BLA_p5_viability: Viability Assessment in the Tox21 HCT-116 p53 Agonism Beta-lactamase Assay, Phase 5 (AID 2283600). In outline:
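Viability came from CellTiter-Glo ATP luminescence, read after 30 min at room temperature. Before this, HCT-116 p53-bla cells (4000/well) had 16 hours of compound exposure at 37C, with DMSO stocks diluted 217-fold on transfer.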

Assay [8] can be described thus: TOX21_p53_BLA_p4_viability: Viability Assessment in the Tox21 HCT-116 p53 Agonism Beta-lactamase Assay, Phase 4 (AID 2283597).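 Also: hits lower the luminescence signal meaning cytotoxicity.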 Summed up:
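Cytotoxicity as reduced cellular ATP (CellTiter-Glo luminescence, 30 min room temperature), measured in the same wells following the CCF4 FRET p53 reading. Human HCT-116 cells received compounds in DMSO (217-fold dilution) for 16 h.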

Sequence of Cellular tumor antigen p53 (Homo sapiens) (P04637 whole entry, looked up): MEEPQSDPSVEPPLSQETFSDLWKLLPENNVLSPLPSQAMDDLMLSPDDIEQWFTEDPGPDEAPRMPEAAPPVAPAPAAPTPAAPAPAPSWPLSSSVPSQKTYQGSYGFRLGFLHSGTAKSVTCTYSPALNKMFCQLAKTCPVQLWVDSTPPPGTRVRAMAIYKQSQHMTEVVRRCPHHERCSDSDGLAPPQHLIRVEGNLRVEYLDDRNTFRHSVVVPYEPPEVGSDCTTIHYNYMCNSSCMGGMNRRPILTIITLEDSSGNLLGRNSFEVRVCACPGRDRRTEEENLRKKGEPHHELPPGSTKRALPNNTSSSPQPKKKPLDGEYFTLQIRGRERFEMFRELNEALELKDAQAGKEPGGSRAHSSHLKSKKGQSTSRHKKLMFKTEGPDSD

As to `NC(=O)[C@@H]1CCCN1C(=O)[C@H](Cc1cnc[nH]1)NC(=O)[C@@H]1CCC(=O)N1`, the result in assay [1], in assay [2], in assay [3], in assay [4], in assay [5] and in assay [6] was inactive.
As usually defined, the AC50 is the concentration at which the activity in the assay is half-maximal. `Nc1nc2ccc(OC(F)(F)F)cc2s1`: the outcome in assay [1] and in assay [3] was inactive. For the same compound, the AC50 in assay [2] was 7.3 µM (active); in assay [4], 7.29 µM (active); in assay [5], 23.9 µM (active); in assay [6], 11.3 µM (active).
For the compound `CC(O)[C@@H]1NC(=O)[C@H](Cc2ccccc2)NC(=O)[C@H](C(C)O)NC(=O)[C@H](CCCCN)NC(=O)[C@H](Cc2c[nH]c3ccccc23)NC(=O)[C@H](Cc2ccccc2)NC(=O)[C@H](Cc2ccccc2)NC(=O)[C@H](CC(N)=O)NC(=O)[C@H](CCCCN)NC(=O)[C@@H](NC(=O)CNC(=O)[C@H](C)N)CSSC[C@@H](C(=O)O)NC(=O)[C@H](CO)NC1=O` (some centres undefined), the compound was called inactive in assay [1], in assay [2], in assay [3], in assay [4] and in assay [7].
As to `C[C@H](/C=C/[C@H](C)C(C)(C)O)[C@H]1CC[C@H]2/C(=C/C=C3C[C@@H](O)C[C@H](O)C3)CCC[C@]12C`, the compound was called inactive in assay [1], in assay [2], in assay [4] and in assay [7]. Also, the AC50 in assay [3] was 30 µM (active).
For the compound `CC(=O)CC(C)=O`, the compound was called inactive in assay [1], in assay [2], in assay [3], in assay [4] and in assay [7].
Consider `C[C@]12CCC(=O)C[C@@H]1CC[C@@H]1[C@@H]2CC[C@]2(C)C=CC[C@@H]12`, for which the compound was classed as inactive in assay [1], in assay [2], in assay [3], in assay [4], in assay [7] and in assay [6].
As to `Nc1cc(S(=O)(=O)O)ccc1S(=O)(=O)O`, the call in assay [1], in assay [2], in assay [3] and in assay [8] was inactive.
For the compound `CCN(CC)CCNC(=O)c1cc(Cl)c(N)cc1OC`, the compound was called inactive in assay [1], in assay [2], in assay [3], in assay [4], in assay [7] and in assay [6].
In the case of `CCC1C(=O)OCC1Cc1cncn1C` (centres undefined), the compound was called inactive in assay [1], in assay [2], in assay [3], in assay [4], in assay [7] and in assay [6].
Take `O=C(NC1CCN(CCc2c[nH]c3ccccc23)CC1)c1ccccc1`: the compound was called inactive in assay [1], in assay [2], in assay [3], in assay [4] and in assay [6].
In the case of `CCCCC[C@H](O)/C=C/[C@H]1[C@H](O)CC(=O)[C@@H]1C/C=C\CCCC(=O)O`, the call in assay [1], in assay [2], in assay [3], in assay [4], in assay [7] and in assay [6] was inactive.
Regarding `CC1(C)C2CC[C@]3(C)[C@H](C(=O)C=C4[C@@H]5C[C@@](C)(C(=O)O)CC[C@]5(C)CC[C@]43C)[C@@]2(C)CC[C@@H]1O[C@H]1O[C@H](C(=O)O)[C@@H](O)[C@H](O)[C@H]1O[C@@H]1O[C@H](C(=O)O)[C@@H](O)[C@H](O)[C@H]1O` (some centres undefined), the outcome in assay [1], in assay [2], in assay [3] and in assay [8] was inactive.
With `Cc1c(NC(C)C)c(=O)n(-c2ccccc2)n1C`, the result in assay [1], in assay [2], in assay [3], in assay [4], in assay [7] and in assay [6] was inactive.
Take `C[N+](C)(CCCCCC[N+](C)(C)C1c2ccccc2-c2ccccc21)C1c2ccccc2-c2ccccc21`: the call in assay [1], in assay [2], in assay [3] and in assay [8] was inactive.
With `O=C(O)CCC(=O)OC[C@@H](NC(=O)C(Cl)Cl)[C@H](O)c1ccc([N+](=O)[O-])cc1`, the call in assay [1], in assay [2], in assay [3], in assay [4] and in assay [7] was inactive.
As for `C[C@H]1C[C@H]2[C@@H]3CCC4=CC(=O)C=C[C@]4(C)[C@@]3(F)[C@@H](O)C[C@]2(C)[C@@]1(O)C(=O)CCl`, the result in assay [1], in assay [2], in assay [3] and in assay [8] was inactive.
For the compound `NC(=O)c1ncn([C@@H]2O[C@H](CO)[C@@H](O)[C@H]2O)c1N`, the compound was classed as inactive in assay [1], in assay [2], in assay [3], in assay [4], in assay [7] and in assay [6].
